From PubChem BioAssay AID2129 (The Scripps Research Institute Molecular Screening Center, 2009)
Among all 320,000 compounds or so, about 2,200 (0.69%) were called active.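 The calls were made as follows: active = inhibition above the mean of all tested compounds plus 3 SD, cutoff set per campaign (cut at about 30% in these data); inactive = the rest.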 The list comes from a sample in which actives are over-represented; it also holds similar structures and randomly drawn compounds.

These compounds were tested against Bcl-2-like protein 1 (Homo sapiens) (UniProt Q07817) (assay: Bcl-xL/Bim BH3 interaction blockers – biochemical, fluorescence polarization, HTS, primary screen (AID 2129;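 also: 0% = DMSO wells and 100% = unlabeled Bim-BH3 peptide competitor; inhibitors lower millipolarization by displacing the labeled peptide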)). Details: GST-Bcl-xL / FITC-Bim BH3 peptide fluorescence polarization; at 10.9 µM; stronger effect = higher value.
Sequence of Bcl-2-like protein 1 (Homo sapiens) (Q07817 whole entry, looked up): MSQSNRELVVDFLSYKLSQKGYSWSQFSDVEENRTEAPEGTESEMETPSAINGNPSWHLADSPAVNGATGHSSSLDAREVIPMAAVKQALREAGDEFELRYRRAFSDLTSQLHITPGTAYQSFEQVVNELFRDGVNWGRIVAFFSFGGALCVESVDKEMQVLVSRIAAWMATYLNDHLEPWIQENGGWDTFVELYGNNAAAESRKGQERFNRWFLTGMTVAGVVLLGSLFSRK
For `CCOc1ccc(C(=O)NC2CCN(C(=O)Nc3ccccc3OC)CC2)cc1`, the inhibition was 1.4% (inactive).
With `O=c1c2ccccc2nnn1CSc1nc2sc3c(c2c(=O)n1CC1CCCO1)CCC3` (centres undefined) the inhibition was -0.57% (inactive).
`CN1CCN(S(=O)(=O)c2cccc(C(=O)O)c2)CC1` was tested, and the inhibition was 6.51% (inactive).
For `Cc1cc(-c2csc(N)n2)c(C)n1Cc1ccccc1`, the inhibition was 11.3% (inactive).
With `Cc1cccc(C)c1NC(=O)CN(C)C(=O)CCC(=O)c1ccccc1` the inhibition was 7.72% (inactive).
With `N#Cc1c(-c2ccccc2)cc(-c2ccccc2)nc1SCC(=O)O` the inhibition was 6.81% (inactive).
`C=CCNc1nnc(SCC(=O)N2CCCCC2)c2ccccc12` was tested, and the inhibition was 108% (active).
`CCOC(=O)c1oc2c(CN3CCN(CCO)CC3)c(O)c(CC)cc2c(=O)c1-c1nc2ccccc2s1` was tested, and the inhibition was 4.57% (inactive).
`COc1ccc(OC)c(CCNC(=O)CCn2ccc3cc(S(=O)(=O)N4CCCC4)ccc32)c1` was tested, and the inhibition was 0.09% (inactive).
In the case of `Cc1cccc(C(=O)OCC(=O)NCC(C)C)c1O`, the inhibition is reported as 2.99% (inactive).
In the case of `COc1ccc(CN2CCCC(N3CCc4ccccc4C3)C2)c(O)c1` (centres undefined), the inhibition is reported as -3.09% (inactive).
In the case of `C=CCN1C=C2C(=O)C(C)(OC(=O)CCc3ccccc3)C(=O)C=C2C=C1c1ccc(C#N)cc1` (centres undefined), the inhibition is reported as 26.4% (inactive).
`O=C(CC1N=C2c3ccccc3N=C(SCc3ccccc3Cl)N2C1=O)NCc1ccco1` (centres undefined) was tested, and the inhibition was 15% (inactive).
In the case of `CCOc1ccc(/C=N/OCC(=O)NCc2cccs2)cc1`, the inhibition is reported as 2.85% (inactive).
With `Cc1ccc2[nH]c(C(=O)O)c(NC(=O)c3ccccc3[N+](=O)[O-])c2c1` the inhibition was 3.72% (inactive).
`O=c1onc(-c2c(F)cccc2F)n1-c1ccccc1Cl` was tested, and the inhibition was 3.32% (inactive).
In the case of `C=CCSc1nnc(N2C(=O)C(O)=C(C(=O)c3ccco3)C2c2ccc(F)cc2)s1` (centres undefined), the inhibition is reported as 51.8% (active).
`O=[N+]([O-])c1ccc(F)cc1Oc1nc(-c2cccnc2)nc2ccccc12` was tested, and the inhibition was 3.63% (inactive).
For `CN(C)c1ccc(Nc2c3c4c(cccc4n(C)c2=O)C(=O)c2ccccc2-3)cc1`, the inhibition was 54.3% (active).
For `c1ccc(CSc2nnc(-c3ccco3)c(-c3ccco3)n2)cc1`, the inhibition was 33.4% (active).
`O=C1c2ccccc2C(=O)c2c1cccc2N1CCN(Cc2ccccc2)CC1` was tested, and the inhibition was 7.24% (inactive).
In the case of `O=C(CN1CCSCC1)N/N=C/c1ccc(F)cc1F`, the inhibition is reported as 2.55% (inactive).
With `Cc1c(-c2ccccc2)nc(N)c(C#N)c1-c1cccs1` the inhibition was 8.08% (inactive).
`O=c1[nH]c(N2CCOCC2)nc2ccccc12` was tested, and the inhibition was 3.04% (inactive).
For `COCCNC(=O)C(c1ccc(C)cc1)N(C(=O)CCC(=O)Nc1ccccn1)c1cccc(C)c1` (centres undefined), the inhibition was 3.67% (inactive).
With `CCC(C)NC(=O)/C=C/c1ccc(S(=O)(=O)NCc2ccco2)cc1` (centres undefined) the inhibition was 3.42% (inactive).
In the case of `CCCn1c(O)c(CN2CCCC(C)C2)c(C)c(C#N)c1=O` (centres undefined), the inhibition is reported as 53.4% (active).
With `Cc1cc2oc3ccc(NCCC4CCCN4C)cc3c(=O)c2cc1C` (centres undefined) the inhibition was 40.9% (active).
`Cc1ccc(C(=O)NC(=S)Nc2ccccc2C)cc1` was tested, and the inhibition was 2.65% (inactive).
In the case of `Cc1ccc(S(=O)(=O)C(C#N)c2nc3ccccc3nc2N2CCCC2)cc1C` (centres undefined), the inhibition is reported as 87.6% (active).
`Cc1cc([N+](=O)[O-])ccc1NCc1cccc([N+](=O)[O-])c1` was tested, and the inhibition was 3.28% (inactive).
With `CCOc1ccc(C2C3=C(CCCC3=O)N(CC(=O)O)C3=C2C(=O)CCC3)cc1` the inhibition was 6.72% (inactive).
With `Cc1ccc(S(=O)(=O)NNC(=O)/C=C/c2cccc(F)c2)cc1` the inhibition was 6.57% (inactive).
For `O=C(CSc1nnc(SCc2ccc(Cl)cc2)s1)N/N=C/c1ccccc1Cl`, the inhibition was -6.66% (inactive).
`COCCN1C=C2C(=O)C(C)(OC(=O)C3CCCC3)C(=O)C=C2C=C1c1ccsc1` (centres undefined) was tested, and the inhibition was 34.2% (active).
With `Cc1ccc(S(=O)(=O)N(Cc2ccc(Cl)cc2)c2ccccc2C(=O)NCc2cccnc2)cc1` the inhibition was 0.59% (inactive).
For `CCOc1ccc(C2=CC(c3ccccc3)n3ncnc3N2)cc1` (centres undefined), the inhibition was 14.6% (inactive).
With `COc1ccc(C(=O)NCC(c2ccco2)N2CCc3ccccc32)cc1OC` (centres undefined) the inhibition was 3.87% (inactive).
In the case of `CCN1C(=O)[C@@H]2[C@@H](c3ccc(-c4ccc(OC)cc4)c(OC)c3)N3CCC[C@@]3(C(=O)OC)[C@@H]2C1=O`, the inhibition is reported as 4.65% (inactive).
`Cn1c(C(=O)N2CCCC(C(=O)NCc3ccccc3)C2)cc2sccc21` (centres undefined) was tested, and the inhibition was 3.21% (inactive).
In the case of `CCCCOC(=O)CNc1nnc(SCC(=O)OCC)[nH]c1=O`, the inhibition is reported as 15.6% (inactive).
In the case of `CCc1cccc(C)c1N(C(=O)Cn1c(CO)nc2ccccc21)C(C)COC` (centres undefined), the inhibition is reported as 58.5% (active).
`COc1ccc(CNc2nnnn2C)cc1` was tested, and the inhibition was -1.64% (inactive).
`CC(C)(C)C1CCc2c(sc3nc(SCC(N)=O)nc(N)c23)C1` (centres undefined) was tested, and the inhibition was 0.88% (inactive).
For `CC(C)(C)CC(C)(C)NCC(O)COCCOc1ccc(Br)cc1` (centres undefined), the inhibition was -1.57% (inactive).
With `Cc1c(C)c(C)c2[nH]c(=S)[nH]c2c1C` the inhibition was -44% (inactive).
`COCCCNC(=S)N(Cc1ccccc1)Cc1ccc(F)cc1` was tested, and the inhibition was 3.88% (inactive).
`CC(NC(=O)CSc1nc2c(cc1C#N)CN(C)CC2)c1ccccc1` (centres undefined) was tested, and the inhibition was 36.7% (active).
`CCN(CC)c1ccc(C(=O)Nn2c(C)nc3ccccc3c2=O)cc1` was tested, and the inhibition was 5.43% (inactive).
`CCc1cccc(C)c1N1C(=O)CN(Cc2ccccc2)C1=S` was tested, and the inhibition was -7.16% (inactive).
For `Cc1ccccc1-n1c(SCC(=O)Nc2cccc3ccccc23)nc(O)cc1=O`, the inhibition was -0.46% (inactive).
In the case of `Cc1nc([N+](=O)[O-])c(NCCCO)n1Cc1ccccc1`, the inhibition is reported as 8.64% (inactive).
With `O=C(NCCCc1ccccc1)C(=O)c1c[nH]c2ccccc12` the inhibition was 4.6% (inactive).
For `O=C1COc2ccc(C(=O)CSc3ccc(Br)cc3)cc2N1`, the inhibition was 1.67% (inactive).
In the case of `Cc1nn2c(c1-c1ccccc1)N=C(c1ccco1)CC2c1ccccc1` (centres undefined), the inhibition is reported as 3.95% (inactive).
In the case of `O=C1CCC(=O)N1CCOP1(=O)COc2ccccc2OC1`, the inhibition is reported as 4.75% (inactive).
In the case of `CC1(C)c2[nH]c3ccccc3c2C[C@H]2C(=O)N(N)CC(=O)N21`, the inhibition is reported as 1.69% (inactive).
In the case of `Cc1ccc(CNC(=O)CC(NC(=O)c2ccccc2)c2ccccc2)cc1` (centres undefined), the inhibition is reported as -7.73% (inactive).
In the case of `CN(c1ccc(OCC(=O)O)cc1)S(=O)(=O)c1ccc2ccccc2c1`, the inhibition is reported as 4.89% (inactive).
